From PubChem BioAssay (Tox21)
A number with no mark means an inactive call. Results filed as inconclusive are left out. Activity calls are given as the source filed them. Unless noted, calls come from the whole dose curve; as a rule, active = well fitted curve in the direction sought with a large enough effect in the repeat runs; inconclusive = weak or mixed curves; inactive = no such curve, though single readings can be large; an effect the other way counts as inactive or inconclusive.

target: Androgen receptor (Homo sapiens) (UniProt P10275); assay: qHTS assay to identify small molecule antagonists of the androgen receptor (AR) signaling pathway (AID 743035; active = well fitted inhibition curve with a large enough effect in the signal ratio in the repeat runs, not every such curve was filed as active; the % refers to the signal ratio); conditions: HEK293 AR-UAS-bla, R1881-stimulated, beta-lactamase FRET, 16 h; series mostly up to 58.5 µM; activity change, negative = inhibition: at the top concentration
Method in brief: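 Antagonism is scored as loss of R1881-driven beta-lactamase reporter expression in HEK293 cells carrying the reporter under a UAS element, after 16 h co-treatment at 37C and a 2 h room-temperature FRET substrate read.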
% is set by controls: 0 for no effect and ±100 for the full control effect.

Androgen receptor (Homo sapiens), sequence (P10275 whole entry, looked up): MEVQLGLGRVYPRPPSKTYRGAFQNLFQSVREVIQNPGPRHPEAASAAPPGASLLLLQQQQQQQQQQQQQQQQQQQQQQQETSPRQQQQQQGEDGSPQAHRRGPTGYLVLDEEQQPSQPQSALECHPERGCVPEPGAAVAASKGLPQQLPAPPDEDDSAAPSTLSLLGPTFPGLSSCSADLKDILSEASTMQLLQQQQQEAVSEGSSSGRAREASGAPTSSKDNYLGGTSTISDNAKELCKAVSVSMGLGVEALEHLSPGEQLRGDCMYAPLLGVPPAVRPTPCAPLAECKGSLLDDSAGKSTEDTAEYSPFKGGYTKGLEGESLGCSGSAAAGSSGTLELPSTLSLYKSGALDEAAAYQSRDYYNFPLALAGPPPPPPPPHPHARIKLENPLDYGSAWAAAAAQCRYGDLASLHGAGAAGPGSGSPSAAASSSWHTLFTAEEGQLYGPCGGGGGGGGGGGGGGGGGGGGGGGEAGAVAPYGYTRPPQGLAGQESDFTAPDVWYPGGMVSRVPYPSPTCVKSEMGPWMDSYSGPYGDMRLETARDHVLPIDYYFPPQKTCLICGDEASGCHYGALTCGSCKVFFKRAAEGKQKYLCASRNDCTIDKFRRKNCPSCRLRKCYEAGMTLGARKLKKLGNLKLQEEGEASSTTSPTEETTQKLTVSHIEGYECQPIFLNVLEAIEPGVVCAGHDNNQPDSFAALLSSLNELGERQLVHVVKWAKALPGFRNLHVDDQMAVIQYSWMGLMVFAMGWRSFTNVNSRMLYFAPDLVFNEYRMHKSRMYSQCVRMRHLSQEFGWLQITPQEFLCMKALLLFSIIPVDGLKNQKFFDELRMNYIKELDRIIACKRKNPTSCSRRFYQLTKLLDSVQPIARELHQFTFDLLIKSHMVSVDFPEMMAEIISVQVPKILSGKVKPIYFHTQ

| SMILES | activity change, negative = inhibition |
| --- | --- |
| OC(CCCN1CCCCC1)(c1ccccc1)c1ccccc1 | 10.5% |
| O=C(CCCCCCCCC#CI)Oc1ccccc1 | -24.9% |
| CC(=O)Nc1ccc(N)cc1 | -15.7% [at 78.9 µM] |
| CNC(=O)N(c1ccccc1)c1ccccc1 | 7.04% [at 78.9 µM] |
| Cc1cc(O)c2c(O)c3c(O)cccc3cc2c1 | -4.57% |
| CO[C@H]1C=CO[C@@]2(C)Oc3c(C)c(O)c4c(O)c(c5c(c4c3C2=O)=NC2(CCN(CC(C)C)CC2)N=5)NC(=O)/C(C)=C\C=C/[C@H](C)[C@H](O)[C@@H](C)[C@@H](O)[C@@H](C)[C@H](OC(C)=O)[C@@H]1C | -0.942% |

target: Androgen receptor (Homo sapiens) (UniProt P10275); assay: qHTS assay to identify small molecule agonists of the androgen receptor (AR) signaling pathway (AID 743036; active = well fitted activation curve with a large enough effect in the signal ratio in the repeat runs, with a control signal flat, not every such curve was filed as active; the % refers to the signal ratio); conditions: HEK293 AR-UAS-bla GripTite, beta-lactamase FRET ratio, 16 h; series mostly up to 62.4 µM; activation: at the top concentration
Method in brief: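 HEK293 cells stably carrying a UAS-driven beta-lactamase reporter (GeneBLAzer AR-UAS-bla-GripTite) were plated at 2,000 cells/well, rested 4 h at 37C, then exposed to compounds in DMSO for 16 h. LiveBLAzer B/G FRET substrate was added for 2 h at room temperature; fluorescence read.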

| SMILES | activation | Potency |
| --- | --- | --- |
| OC(CCCN1CCCCC1)(c1ccccc1)c1ccccc1 | -2.13% | – |
| O=C(CCCCCCCCC#CI)Oc1ccccc1 | 0.0076% | – |
| CC(=O)Nc1ccc(N)cc1 | 4.05% [at 79.1 µM] | – |
| CNC(=O)N(c1ccccc1)c1ccccc1 | 13.2% [at 79.1 µM] | – |
| CO[C@H]1C=CO[C@@]2(C)Oc3c(C)c(O)c4c(O)c(c5c(c4c3C2=O)=NC2(CCN(CC(C)C)CC2)N=5)NC(=O)/C(C)=C\C=C/[C@H](C)[C@H](O)[C@@H](C)[C@@H](O)[C@@H](C)[C@H](OC(C)=O)[C@@H]1C | – | inactive |

target: Androgen receptor (Homo sapiens) (UniProt P10275); assay: qHTS assay to identify small molecule agonists of the androgen receptor (AR) signaling pathway using the MDA cell line (AID 743040; note: nearly all actives have a fitted effect of over 20% in size); conditions: MDA-kb2 AR-luc cells, MMTV luciferase, 16 h; series mostly up to 70.3 µM; activity change: at the top concentration
Method in brief: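 Cells plated, 5 h at 37C/0% CO2; compound or DMSO pinned; 16 h at 37C; ONE-Glo added; luminescence measured after 30 min at room temperature. Reporter line: MDA-kb2 with MMTV-luciferase responsive to AR and GR.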

| SMILES | activity change |
| --- | --- |
| OC(CCCN1CCCCC1)(c1ccccc1)c1ccccc1 | 0.882% |
| CCCc1c(OCCCOc2ccc(OCC(=O)O)cc2)ccc(C(C)=O)c1O | 1.35% |
| Fc1ccccc1[C@@H](F)COC1CCC(Nc2ncnc3[nH]ncc23)CC1 (stereo partly specified) | -10.1% |
| Cc1cc(O)c2c(O)c3c(O)cccc3cc2c1 | 0.763% |

system: not listed separately; assay: qHTS assay to identify small molecule antagonists of the androgen receptor (AR) signaling pathway using the MDA cell line - cell viability counter screen (AID 743041; note: nearly all actives have a fitted effect of over 45% in size); conditions: MDA-kb2 viability, CellTiter-Fluor, 16 h, cells co-treated with R1881 androgen agonist; series mostly up to 70.3 µM; viability change, negative = cytotoxic: at the top concentration
Method in brief: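 Cells were plated at 3,000 per well and left 5 h. Compounds in DMSO were then pinned in, followed by R1881. After 16 h at 37C, CellTiter-Fluor fluorescence gave viability.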

| SMILES | viability change, negative = cytotoxic | Potency |
| --- | --- | --- |
| O=S(=O)(c1ccccc1)c1ccc(Cl)cc1 | 22.1% | – |
| CNCCCC1c2ccccc2C=Cc2ccccc21 | 1.54% [at 32.5 µM] | – |
| OC(CCCN1CCCCC1)(c1ccccc1)c1ccccc1 | -30% | – |
| O=C(CCCCCCCCC#CI)Oc1ccccc1 | -1.29% | – |
| CCCCCCCCCCCCCCCCBr | 5.44% [at 32.5 µM] | – |
| CC(=O)Nc1ccc(N)cc1 | -4.9% [at 95 µM] | – |
| Cc1ccc(/C=N/n2c(-c3ccccc3)csc2=S)cc1 | 3.9% | – |
| CNC(=O)N(c1ccccc1)c1ccccc1 | -1.4% [at 95 µM] | – |
| Cc1cc(O)c2c(O)c3c(O)cccc3cc2c1 | -7.01% | – |
| CC(CCc1ccc2c(c1)OCO2)NN (stereo unspecified) | 4.59% | – |
| Cc1cc(O)c(C(C)C)cc1Cl | – | inactive |
| COC(=O)[C@@H]1CC2=CC(=O)CC[C@]2(C)[C@@]23O[C@@H]2C[C@@]2(C)[C@@H](CC[C@@]24CCC(=O)O4)[C@H]13 | -0.315% | – |
| C[C@@H]1C[C@H]2[C@@H]3CCC4=CC(=O)C=C[C@]4(C)[C@@]3(F)[C@@H](O)C[C@]2(C)[C@H]1C(=O)CO | 4.99% | – |
| CO[C@H]1C=CO[C@@]2(C)Oc3c(C)c(O)c4c(O)c(c5c(c4c3C2=O)=NC2(CCN(CC(C)C)CC2)N=5)NC(=O)/C(C)=C\C=C/[C@H](C)[C@H](O)[C@@H](C)[C@@H](O)[C@@H](C)[C@H](OC(C)=O)[C@@H]1C | – | inactive |
| O=C(O)c1snc(Cl)c1Cl | -6.97% | – |
| Cc1ccnc2ccccc12 | 8.09% | – |
| CO[Si](C)(OC)OC | 8.77% | – |
| CC(=O)Oc1ccc(C(=C2CCCCC2)c2ccc(OC(C)=O)cc2)cc1 | -3.73% | – |
| CC(=O)Oc1ccc2c(c1)CC[C@@H]1[C@@H]2CC[C@]2(C)[C@@H](O)CC[C@@H]12 | 0.0093% | – |
| COC(OC)(C(=O)c1ccccc1)c1ccccc1 | -5.68% | – |
| Cc1oncc1C(=O)Nc1ccc(C(F)(F)F)cc1 | – | inactive |
| CC1(C)C(=O)N(Br)C(=O)N1Cl | 1.35% | – |

target: Androgen receptor (Homo sapiens) (UniProt P10275); assay: qHTS assay to identify small molecule antagonists of the androgen receptor (AR) signaling pathway using the MDA cell line (AID 743042; note: nearly all actives have a fitted effect of over 55% in size; note: potency is the fitted concentration of half-maximal effect); conditions: MDA-kb2 AR-luc, MMTV luciferase, R1881 antagonist, 16 h; series mostly up to 70.3 µM; activity change, negative = inhibition: at the top concentration
Method in brief: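 Antagonist mode: compounds plus R1881 agonist added to MDA-kb2 AR-luc cells, incubated 16 h at 37C. Luciferase reporter luminescence quantified, with multiplexed CellTiter-Fluor readout for cell viability.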

| SMILES | activity change, negative = inhibition | Potency |
| --- | --- | --- |
| OC(CCCN1CCCCC1)(c1ccccc1)c1ccccc1 | 7.66% | – |
| CCCc1c(OCCCOc2ccc(OCC(=O)O)cc2)ccc(C(C)=O)c1O | 13% | – |
| COc1ccc(C(=O)c2cccc(O)c2)c(OC)c1 | 1.82% | – |
| Fc1ccccc1[C@@H](F)COC1CCC(Nc2ncnc3[nH]ncc23)CC1 (stereo partly specified) | – | 19.3 µM (active) |
| O=C(CCCCCCCCC#CI)Oc1ccccc1 | 3.69% | – |
| CC(=O)Nc1ccc(N)cc1 | 1.91% [at 95 µM] | – |
| CNC(=O)N(c1ccccc1)c1ccccc1 | 4.67% [at 95 µM] | – |
| Cc1cc(O)c2c(O)c3c(O)cccc3cc2c1 | -7.35% | – |
| CO[C@H]1C=CO[C@@]2(C)Oc3c(C)c(O)c4c(O)c(c5c(c4c3C2=O)=NC2(CCN(CC(C)C)CC2)N=5)NC(=O)/C(C)=C\C=C/[C@H](C)[C@H](O)[C@@H](C)[C@@H](O)[C@@H](C)[C@H](OC(C)=O)[C@@H]1C | -5.36% | – |
